High-throughput results deposited in PubChem by The Scripps Research Institute Molecular Screening Center.
PRMT1 inh: inhibitors of human PRMT1 | Q99873 | recombinant PRMT1, activity-based probe fluorescence polarization | inhibition, % at 2.79 µM | 370,000 compounds, 1.3% hits | AID 652257;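 active means inhibition above about 21% made by adding two undisclosed values, limit read from the data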
Target sequence (Q99873 whole entry, looked up): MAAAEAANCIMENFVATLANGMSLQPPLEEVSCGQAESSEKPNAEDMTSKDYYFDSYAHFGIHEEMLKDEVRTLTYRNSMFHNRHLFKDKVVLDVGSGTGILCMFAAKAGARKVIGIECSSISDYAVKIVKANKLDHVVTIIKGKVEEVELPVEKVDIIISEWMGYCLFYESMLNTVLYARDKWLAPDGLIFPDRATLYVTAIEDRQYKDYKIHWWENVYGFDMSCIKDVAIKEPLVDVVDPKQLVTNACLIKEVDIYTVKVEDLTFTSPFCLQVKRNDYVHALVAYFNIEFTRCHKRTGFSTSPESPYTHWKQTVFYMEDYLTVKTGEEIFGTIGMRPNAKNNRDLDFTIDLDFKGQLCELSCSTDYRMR
UHRF1 MBD2 ctr: human UHRF1 methylated DNA binding inhibitors; UHRF1 binding to methylated oligo, TR-FRET; Q96T88; inhibition, % at 4.4 µM; 370,000 compounds, 0.75% hits; in the data active means inhibition above about 21%;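 further: UHRF1 SRA domain binding a hemimethylated CpG hairpin DNA probe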
MBD2 inh: MBD2-methylated oligo binding inhibition; Q9UBB5; TR-FRET, MBD2 binding to methylated oligonucleotide; inhibition, % at 4.4 µM; 370,000 compounds, 0.31% hits; in the data active means inhibition above about 13%
LEDGF integ inh: blocks HIV-1 LEDGF/p75-dependent DNA integration. TR-FRET IN-LEDGF/p75 DNA integration, Eu/Cy5. inhibition, % at 3.7 µM. 370,000 compounds, 0.64% hits. AID 743269;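 active means inhibition above the screen-wide mean plus 3 SD, cut at about 13% in these data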;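 further: signal is the Cy5 over europium emission ratio at 671 and 618 nm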
IN multimer act: counter-screen for LEDGF/p75 integration inhibitors: HIV-1 integrase multimerization activators; TR-FRET HIV-1 integrase multimerization, biochemical; activation, % at 7.7 µM; 2,000 compounds, 17% hits; shares compounds with LEDGF integ inh; in the data active means activation above about 8.9%
TR-FRET interf: TR-FRET optical interference, LEDGF/p75 integration counter-screen | shares compounds with LEDGF integ inh | TR-FRET optical interference counterscreen, HIV-1 IN multimerization | inhibition, % at 7.7 µM | 2,000 tested, under 10 active;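 active means inhibition above the mean over all tested compounds plus 3 SD, which no compound reached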
IN-LEDGF confirm: LEDGF/p75-dependent HIV-1 integration inhibition, confirmation; shares compounds with LEDGF integ inh; TR-FRET LEDGF/p75-dependent HIV-1 integration, biochemical; inhibition, % at 3.7 µM; 2,000 compounds, 36% hits; in the data active means inhibition above about 14%
A number is an active result. The list is not random: actives were taken first. Their share in the collection is about 2.5%.

Screening COc1ccc(/C=C2/C(=O)N(c3ccccc3)N=C2C)cc1OC returned PRMT1 inh inactive, UHRF1 MBD2 ctr inactive, MBD2 inh inactive, LEDGF integ inh 27, IN multimer act inactive, TR-FRET interf inactive and IN-LEDGF confirm inactive.
For CC(C(=O)Nc1cccc([N+](=O)[O-])c1)n1nnc2ccccc21 (configuration not stated) the results were PRMT1 inh inactive, UHRF1 MBD2 ctr inactive, MBD2 inh inactive, LEDGF integ inh 82, IN multimer act inactive, TR-FRET interf inactive and IN-LEDGF confirm inactive.
For COc1cc(C(=O)NC(=S)N(CCc2ccccc2)CCc2ccccc2)cc(OC)c1OC the results were PRMT1 inh inactive, UHRF1 MBD2 ctr inactive, MBD2 inh inactive, LEDGF integ inh 14, IN multimer act inactive, TR-FRET interf inactive and IN-LEDGF confirm inactive.
Screening O=C1CC(c2ccco2)CC(O)=C1C=Nc1cc(Cl)ccc1O (configuration not stated) returned PRMT1 inh inactive, UHRF1 MBD2 ctr 21.1, MBD2 inh inactive, LEDGF integ inh 34.3, IN multimer act inactive, TR-FRET interf inactive and IN-LEDGF confirm 15.6.
`COc1ccc(NC(=O)CN2CCC(NC(=O)C3CCCCC3)CC2)c([N+](=O)[O-])c1` gave PRMT1 inh inactive, UHRF1 MBD2 ctr inactive, MBD2 inh inactive, LEDGF integ inh 18, IN multimer act inactive, TR-FRET interf inactive and IN-LEDGF confirm inactive.
`O=C(c1ccc(=O)oc1)N1CCOCC1` gave PRMT1 inh inactive, UHRF1 MBD2 ctr 43, MBD2 inh inactive, LEDGF integ inh 29, IN multimer act inactive, TR-FRET interf inactive and IN-LEDGF confirm 58.
Cc1nc2ccc(Cl)cn2c1[N+](=O)[O-] was read as PRMT1 inh inactive, UHRF1 MBD2 ctr inactive, MBD2 inh inactive and LEDGF integ inh inactive.
For Cc1ccc(S(=O)(=O)NC(=O)C2(C)CCN2C(=O)c2ccccc2CCc2ccccc2)cc1 (configuration not stated) the results were PRMT1 inh inactive, UHRF1 MBD2 ctr inactive, MBD2 inh inactive and LEDGF integ inh inactive.
`CC(C)=CCC1=C(OCC(=O)O)C(=O)c2ccccc2C1=O` gave PRMT1 inh inactive, UHRF1 MBD2 ctr inactive, MBD2 inh inactive, LEDGF integ inh 25, IN multimer act inactive, TR-FRET interf inactive and IN-LEDGF confirm 57.
For COc1cccc(C2=NOC(C(=O)Nc3cccnc3Cl)C2)c1 (configuration not stated) the results were PRMT1 inh inactive, UHRF1 MBD2 ctr inactive, MBD2 inh inactive and LEDGF integ inh inactive.
Screening COc1ccc(NC(=O)Nc2ccc(O)c3ccccc23)cc1 returned PRMT1 inh inactive, UHRF1 MBD2 ctr inactive, MBD2 inh inactive, LEDGF integ inh 15, IN multimer act inactive, TR-FRET interf inactive and IN-LEDGF confirm inactive.
`O=S(=O)(c1ccccc1)N1CCN(S(=O)(=O)N2CCCCCC2)CC1` gave PRMT1 inh inactive, UHRF1 MBD2 ctr inactive, MBD2 inh inactive and LEDGF integ inh inactive.
For COc1ccc(C)cc1-n1c(SCC(=O)N2CCOCC2)nc2ccccc2c1=O the results were PRMT1 inh inactive, UHRF1 MBD2 ctr inactive, MBD2 inh inactive and LEDGF integ inh inactive.
For O=C1CC(c2ccccc2)=NN1c1ccccc1 the results were PRMT1 inh inactive, UHRF1 MBD2 ctr inactive, MBD2 inh inactive, LEDGF integ inh 20.8, IN multimer act inactive, TR-FRET interf inactive and IN-LEDGF confirm inactive.
For CCC1(CC)Cc2ccccc2-c2nc(NCCCO)[nH]c(=O)c21 the results were PRMT1 inh inactive, UHRF1 MBD2 ctr inactive, MBD2 inh inactive, LEDGF integ inh 14, IN multimer act inactive, TR-FRET interf inactive and IN-LEDGF confirm inactive.
For COc1ccc(C(=O)Cn2cnc3ccccc3c2=O)c(OC)c1 the results were PRMT1 inh inactive, UHRF1 MBD2 ctr inactive, MBD2 inh inactive and LEDGF integ inh inactive.
Screening O=C(CN1CCN(S(=O)(=O)N2CCCCC2)CC1)Nc1ccc(Cl)c(Cl)c1 returned PRMT1 inh inactive, UHRF1 MBD2 ctr inactive, MBD2 inh inactive and LEDGF integ inh inactive.
CC(=O)Oc1ccc(/C=C2/C(=O)N(c3ccccc3)N=C2C)cc1 was read as PRMT1 inh inactive, UHRF1 MBD2 ctr inactive, MBD2 inh 24, LEDGF integ inh 51, IN multimer act inactive, TR-FRET interf inactive and IN-LEDGF confirm inactive.
COc1ccc(Cl)cc1-c1cc(C(=O)NC2CCCCC2)[nH]n1 was read as PRMT1 inh inactive, UHRF1 MBD2 ctr inactive, MBD2 inh inactive and LEDGF integ inh inactive.
Screening COc1ccc(NC(=O)CCCn2cnc3ccccc3c2=O)c(OC)c1 returned PRMT1 inh inactive, UHRF1 MBD2 ctr inactive, MBD2 inh inactive, LEDGF integ inh 16, IN multimer act inactive, TR-FRET interf inactive and IN-LEDGF confirm inactive.
Screening CC(C)(C)n1nnnc1C(c1ccc(F)cc1)N(Cc1ccc(F)cc1)Cc1ccco1 (configuration not stated) returned PRMT1 inh inactive, UHRF1 MBD2 ctr inactive, MBD2 inh inactive and LEDGF integ inh inactive.
CCOC(=O)C1=NOC2(C1)C(=O)Nc1c(Cl)cccc12 (configuration not stated) was read as PRMT1 inh inactive, UHRF1 MBD2 ctr inactive, MBD2 inh inactive and LEDGF integ inh inactive.
Screening CN(Cc1ccccc1)Cc1nc2c(c(=O)n(C)c(=O)n2C)n1CCc1ccccc1 returned PRMT1 inh inactive, UHRF1 MBD2 ctr inactive, MBD2 inh inactive, LEDGF integ inh 23, IN multimer act inactive, TR-FRET interf inactive and IN-LEDGF confirm inactive.
Screening Cc1nc2ccccc2nc1OCC(=O)Nc1ccccc1 returned PRMT1 inh inactive, UHRF1 MBD2 ctr inactive, MBD2 inh inactive, LEDGF integ inh 17, IN multimer act inactive, TR-FRET interf inactive and IN-LEDGF confirm inactive.
`O=S(=O)(Nc1ccc(O)c2ccccc12)c1ccc(F)cc1` gave PRMT1 inh inactive, UHRF1 MBD2 ctr inactive, MBD2 inh inactive, LEDGF integ inh 27, IN multimer act inactive, TR-FRET interf inactive and IN-LEDGF confirm inactive.
Screening CCc1nc2ccc(C(=O)N3CCN(C(=O)c4ccco4)CC3)cn2c1N(CC)Cc1cccc(Br)c1 returned PRMT1 inh inactive, UHRF1 MBD2 ctr inactive, MBD2 inh inactive and LEDGF integ inh inactive.
For CCC(CC)NC(=O)Cc1ccc(S(=O)(=O)N2CCOCC2)s1 the results were PRMT1 inh inactive, UHRF1 MBD2 ctr inactive, MBD2 inh inactive, LEDGF integ inh 16, IN multimer act inactive, TR-FRET interf inactive and IN-LEDGF confirm inactive.
For CC(C)(N[C@@H](Cc1ccccc1)C(=O)NCCc1c[nH]c2ccccc12)C(=O)NC1CCCCC1 the results were PRMT1 inh inactive, UHRF1 MBD2 ctr inactive, MBD2 inh inactive and LEDGF integ inh inactive.
For C=CCOc1ccccc1CN1CCCC(CCC(=O)N(C)CCc2ccccn2)C1 (configuration not stated) the results were PRMT1 inh inactive, UHRF1 MBD2 ctr inactive, MBD2 inh inactive and LEDGF integ inh inactive.
CCc1nnc(N/N=C/c2ccc(-c3ccc([N+](=O)[O-])cc3)o2)n1N was read as PRMT1 inh inactive, UHRF1 MBD2 ctr inactive, MBD2 inh inactive, LEDGF integ inh 46, IN multimer act inactive, TR-FRET interf inactive and IN-LEDGF confirm inactive.
